The source of these data is the supplement of paper PMC10849652.

About 8,800 targets were measured; listed, in parts, are those with a hit and a random draw of the rest. About 0.5% of all pairs of compound and target were hits.

UniProt O75071, sequence (O75071 whole entry, looked up): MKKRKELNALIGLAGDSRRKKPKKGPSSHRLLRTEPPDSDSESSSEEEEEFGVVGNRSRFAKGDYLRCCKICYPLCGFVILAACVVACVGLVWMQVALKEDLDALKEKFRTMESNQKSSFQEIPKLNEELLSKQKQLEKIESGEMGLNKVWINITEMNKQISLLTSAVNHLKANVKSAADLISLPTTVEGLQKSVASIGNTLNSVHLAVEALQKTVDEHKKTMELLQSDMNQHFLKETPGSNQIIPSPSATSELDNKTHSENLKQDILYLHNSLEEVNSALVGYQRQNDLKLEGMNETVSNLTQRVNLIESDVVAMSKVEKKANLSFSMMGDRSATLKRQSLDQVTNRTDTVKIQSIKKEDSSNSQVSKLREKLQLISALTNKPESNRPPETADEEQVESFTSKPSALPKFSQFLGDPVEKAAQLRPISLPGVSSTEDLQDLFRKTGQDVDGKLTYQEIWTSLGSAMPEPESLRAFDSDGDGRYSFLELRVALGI
UniProt O14893, sequence (O14893 whole entry, looked up): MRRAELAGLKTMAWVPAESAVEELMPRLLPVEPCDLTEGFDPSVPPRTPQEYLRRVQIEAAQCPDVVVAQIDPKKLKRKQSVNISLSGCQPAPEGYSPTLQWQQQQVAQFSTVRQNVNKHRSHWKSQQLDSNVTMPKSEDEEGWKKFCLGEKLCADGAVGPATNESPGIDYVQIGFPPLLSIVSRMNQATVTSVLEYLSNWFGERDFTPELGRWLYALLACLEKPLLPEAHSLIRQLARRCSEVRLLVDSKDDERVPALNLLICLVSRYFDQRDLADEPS
UniProt P85037, sequence (P85037 whole entry, looked up): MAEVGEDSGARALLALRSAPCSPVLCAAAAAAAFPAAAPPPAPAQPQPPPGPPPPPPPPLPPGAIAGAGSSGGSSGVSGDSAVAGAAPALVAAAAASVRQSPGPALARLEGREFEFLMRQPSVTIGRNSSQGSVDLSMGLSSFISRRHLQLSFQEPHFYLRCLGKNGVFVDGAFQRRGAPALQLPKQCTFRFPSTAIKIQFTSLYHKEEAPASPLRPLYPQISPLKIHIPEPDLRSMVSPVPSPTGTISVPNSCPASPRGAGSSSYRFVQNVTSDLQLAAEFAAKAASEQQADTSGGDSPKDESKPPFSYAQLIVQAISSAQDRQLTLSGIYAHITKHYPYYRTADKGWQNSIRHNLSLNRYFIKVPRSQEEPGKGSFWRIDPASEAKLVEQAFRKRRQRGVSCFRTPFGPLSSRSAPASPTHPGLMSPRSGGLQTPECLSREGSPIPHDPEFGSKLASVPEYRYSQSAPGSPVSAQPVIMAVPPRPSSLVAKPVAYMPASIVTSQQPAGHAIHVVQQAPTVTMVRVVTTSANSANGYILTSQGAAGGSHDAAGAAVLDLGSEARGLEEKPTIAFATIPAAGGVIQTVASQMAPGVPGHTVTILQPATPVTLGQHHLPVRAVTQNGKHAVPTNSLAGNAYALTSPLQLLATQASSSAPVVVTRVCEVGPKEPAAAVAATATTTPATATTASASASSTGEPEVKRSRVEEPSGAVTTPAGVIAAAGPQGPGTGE
UniProt O14772, sequence (O14772 whole entry, looked up): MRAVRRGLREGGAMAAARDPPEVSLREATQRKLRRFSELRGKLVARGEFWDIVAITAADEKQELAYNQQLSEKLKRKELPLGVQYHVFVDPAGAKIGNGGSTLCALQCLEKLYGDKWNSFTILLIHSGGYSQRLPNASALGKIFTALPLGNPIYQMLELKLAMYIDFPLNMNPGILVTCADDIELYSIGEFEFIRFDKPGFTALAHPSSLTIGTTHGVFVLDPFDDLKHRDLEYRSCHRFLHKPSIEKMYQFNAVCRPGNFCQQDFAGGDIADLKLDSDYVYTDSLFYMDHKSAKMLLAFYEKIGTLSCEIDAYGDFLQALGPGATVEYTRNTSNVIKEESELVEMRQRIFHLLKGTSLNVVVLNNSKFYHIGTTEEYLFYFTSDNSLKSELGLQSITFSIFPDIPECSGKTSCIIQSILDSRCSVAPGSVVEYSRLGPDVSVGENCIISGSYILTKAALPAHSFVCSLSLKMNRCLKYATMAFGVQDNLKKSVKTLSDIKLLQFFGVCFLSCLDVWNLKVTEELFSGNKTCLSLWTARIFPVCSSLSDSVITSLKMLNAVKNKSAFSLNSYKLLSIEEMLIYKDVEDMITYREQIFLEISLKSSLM
UniProt P51116, sequence (P51116 whole entry, looked up): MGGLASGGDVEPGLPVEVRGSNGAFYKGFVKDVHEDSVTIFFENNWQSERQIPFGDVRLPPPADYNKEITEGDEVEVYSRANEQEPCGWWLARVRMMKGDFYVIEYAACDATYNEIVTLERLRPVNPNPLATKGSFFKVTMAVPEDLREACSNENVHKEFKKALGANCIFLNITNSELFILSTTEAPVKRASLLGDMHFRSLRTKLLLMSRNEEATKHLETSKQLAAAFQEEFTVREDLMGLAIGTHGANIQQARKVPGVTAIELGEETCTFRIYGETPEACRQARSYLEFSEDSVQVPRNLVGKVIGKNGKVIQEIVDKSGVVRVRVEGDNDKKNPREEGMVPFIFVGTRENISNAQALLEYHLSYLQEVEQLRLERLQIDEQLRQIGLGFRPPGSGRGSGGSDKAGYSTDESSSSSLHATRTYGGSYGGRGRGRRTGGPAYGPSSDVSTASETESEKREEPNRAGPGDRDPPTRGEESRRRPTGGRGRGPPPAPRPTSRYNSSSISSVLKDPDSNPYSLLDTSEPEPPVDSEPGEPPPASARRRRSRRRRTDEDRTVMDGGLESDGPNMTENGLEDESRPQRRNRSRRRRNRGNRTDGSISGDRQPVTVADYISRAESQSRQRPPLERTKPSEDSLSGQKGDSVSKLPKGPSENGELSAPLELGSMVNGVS
UniProt O95571, sequence (O95571 whole entry, looked up): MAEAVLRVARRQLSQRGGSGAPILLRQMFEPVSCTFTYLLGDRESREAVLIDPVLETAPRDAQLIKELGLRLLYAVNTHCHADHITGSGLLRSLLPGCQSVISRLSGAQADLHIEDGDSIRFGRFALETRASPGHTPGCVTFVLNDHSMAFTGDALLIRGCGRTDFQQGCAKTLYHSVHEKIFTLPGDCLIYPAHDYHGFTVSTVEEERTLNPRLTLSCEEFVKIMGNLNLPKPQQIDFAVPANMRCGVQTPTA
UniProt Q9Y613, sequence (Q9Y613 whole entry, looked up): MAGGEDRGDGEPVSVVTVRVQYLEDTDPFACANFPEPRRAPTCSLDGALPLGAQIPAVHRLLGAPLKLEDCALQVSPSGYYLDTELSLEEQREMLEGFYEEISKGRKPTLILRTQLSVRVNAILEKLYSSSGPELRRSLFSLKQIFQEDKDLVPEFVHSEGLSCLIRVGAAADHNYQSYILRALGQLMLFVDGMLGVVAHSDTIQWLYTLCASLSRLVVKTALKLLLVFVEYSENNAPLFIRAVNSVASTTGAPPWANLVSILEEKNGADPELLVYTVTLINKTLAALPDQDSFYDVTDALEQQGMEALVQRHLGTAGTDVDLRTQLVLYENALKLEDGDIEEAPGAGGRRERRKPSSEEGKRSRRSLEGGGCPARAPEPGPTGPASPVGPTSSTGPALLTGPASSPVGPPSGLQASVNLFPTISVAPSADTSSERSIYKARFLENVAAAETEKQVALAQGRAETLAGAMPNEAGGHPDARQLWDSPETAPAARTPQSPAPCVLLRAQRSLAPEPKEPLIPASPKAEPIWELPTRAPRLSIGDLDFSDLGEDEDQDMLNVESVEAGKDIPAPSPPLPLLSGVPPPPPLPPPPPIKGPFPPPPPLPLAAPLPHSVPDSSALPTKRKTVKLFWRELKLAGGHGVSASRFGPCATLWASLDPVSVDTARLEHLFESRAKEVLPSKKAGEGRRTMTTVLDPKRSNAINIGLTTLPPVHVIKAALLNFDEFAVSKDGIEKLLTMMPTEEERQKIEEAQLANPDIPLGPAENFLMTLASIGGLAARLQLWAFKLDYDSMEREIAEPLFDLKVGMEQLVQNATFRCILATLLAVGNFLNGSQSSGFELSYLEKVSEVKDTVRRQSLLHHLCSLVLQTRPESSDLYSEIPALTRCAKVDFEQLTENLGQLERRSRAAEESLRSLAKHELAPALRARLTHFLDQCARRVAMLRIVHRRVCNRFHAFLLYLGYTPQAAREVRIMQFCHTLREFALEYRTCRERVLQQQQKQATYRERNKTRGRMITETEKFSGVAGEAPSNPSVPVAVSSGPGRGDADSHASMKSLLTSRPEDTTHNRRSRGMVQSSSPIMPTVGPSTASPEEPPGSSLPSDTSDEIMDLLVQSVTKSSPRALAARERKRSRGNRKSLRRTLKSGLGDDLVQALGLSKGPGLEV
UniProt Q9BPY3, sequence (Q9BPY3 whole entry, looked up): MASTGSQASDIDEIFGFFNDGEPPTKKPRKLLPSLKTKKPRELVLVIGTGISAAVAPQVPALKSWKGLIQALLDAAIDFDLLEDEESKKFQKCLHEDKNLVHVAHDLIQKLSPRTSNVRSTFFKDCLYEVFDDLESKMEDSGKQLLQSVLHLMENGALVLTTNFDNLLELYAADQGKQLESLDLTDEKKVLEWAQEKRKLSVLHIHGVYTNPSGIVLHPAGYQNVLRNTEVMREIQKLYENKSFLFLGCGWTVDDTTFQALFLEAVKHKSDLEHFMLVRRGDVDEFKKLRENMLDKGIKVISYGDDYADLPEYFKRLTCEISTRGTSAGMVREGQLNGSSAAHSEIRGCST
UniProt Q56P03, sequence (Q56P03 whole entry, looked up): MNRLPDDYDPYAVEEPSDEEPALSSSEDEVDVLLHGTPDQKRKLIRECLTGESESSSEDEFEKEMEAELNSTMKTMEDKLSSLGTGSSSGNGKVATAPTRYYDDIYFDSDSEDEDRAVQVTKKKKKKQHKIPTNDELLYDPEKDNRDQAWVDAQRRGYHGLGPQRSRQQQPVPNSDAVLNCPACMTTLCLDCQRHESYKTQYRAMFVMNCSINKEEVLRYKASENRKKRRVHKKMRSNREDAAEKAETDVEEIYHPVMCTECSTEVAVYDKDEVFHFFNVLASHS

Compound in this assay: COc1cc2ncnc(Nc3ccc(F)c(Cl)c3)c2cc1OCCCN1CCOCC1 [gefitinib]
Nature of the assay: log2 fold change, soluble protein after heating vs DMSO (PISA); higher = thermal stabilisation; K562 lysate, 10 uM; active = over 0.2 and 3.5 SD of the protein, either way, in both replicates (recomputed). Summed up:
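K562 pellets were dounce-homogenised in PBS pH 7.4 with 1 mM MgCl2, and the crude extract at 1 mg/mL protein was treated with 10 μM compound for 30 min. Aliquots were heated for 3 min across 48°C-58°C, pooled, and brought to 0.5% NP-40 at 4°C; soluble protein was the supernatant after 21,000xg for 90 min. Soluble protein was quantified by TMTpro 16plex LC-MS/MS with channel sums equalised, and reported as log2 fold change in thermal stability against DMSO controls, with values from duplicates.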
With GEMIN4 (UniProt P57678), the log2 fold change was 0.016 (inactive).
With ERAL1 (UniProt O75616) the figure was 0.02 (inactive); with EMC7 (UniProt Q9NPA0), -0.043 (inactive).
The same measure for EED, A0A5F9ZI63: -0.025 (inactive); for FAM118B (UniProt Q9BPY3): 0.016 (inactive); for GBF1 (UniProt Q92538): -0.03 (inactive).
With FAT2 (UniProt Q9NYQ8) the figure was 0.013 (inactive); with ERLIN1 (UniProt O75477), 0.035 (inactive).
Take EAPP (UniProt Q56P03): the log2 fold change is -0.03 (inactive).
Regarding GIGYF2 (UniProt Q6Y7W6), the log2 fold change was 0.005 (inactive).
With FOXK1 (UniProt P85037) the figure was 0.003 (inactive).
With EIF2B4 (UniProt Q9UI10) the figure was 0.074 (inactive); with GAPDH (UniProt P04406), -0.026 (inactive); with EEF1AKMT4 (UniProt P0DPD7), 0.004 (inactive).
The same measure for FYCO1 isoform 4 (UniProt Q9BQS8): 0.016 (inactive).
As to ETHE1 (UniProt O95571), the log2 fold change is -0.14 (inactive).
The same measure for FBXO22 (UniProt Q8NEZ5): 0.017 (inactive).
The same measure for EP300 (UniProt Q09472): -0.054 (inactive); for GEMIN2 (UniProt O14893): -0.1 (inactive); for DYNC1I2 isoform 5 (UniProt Q13409): 0.006 (inactive).
With FBXO45 (UniProt P0C2W1) the figure was -0.002 (inactive); with GAA (UniProt P10253), -0.043 (inactive); with FXR2 (UniProt P51116), 0.012 (inactive).
For FPGT (UniProt O14772), the log2 fold change was 0.013 (inactive).
The same measure for FHOD1 (UniProt Q9Y613): -0.013 (inactive).
With EFCAB14 (UniProt O75071), the log2 fold change is -0.131 (inactive).
The same measure for DSN1 (UniProt Q9H410): 0 (inactive); for FAM83D (UniProt Q9H4H8): 0.009 (inactive).
The same measure for EWSR1 isoform 5 (UniProt Q01844): -0.003 (inactive).
The same measure for FAM83A (UniProt Q86UY5): 0.017 (inactive).
In the case of DUS2 (UniProt Q9NX74), the log2 fold change is 0.026 (inactive).
With EIF2AK2 (UniProt P19525) the figure was -0.055 (inactive).
